Reference: PubChem BioAssay (NCI)
This is part of a sample that, as a whole, favours compounds with a hit. Of some 83,000 tested, about 20% had one in any assay.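 Negative percent growth values reflect cell death: -40 means 40% of the cells present at the start died, and -100 means all died.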 Activity calls are given as the source filed them. The calls were made as follows: active = growth percent below 10; inactive = the rest.

Legend:
Test in all cases: NCI-60 one-dose screen, 48 h (100 = growth as untreated, 0 = no growth, -100 = all killed)
Details in all cases: 10 µM unless noted
HCT-15 colon = system: HCT-15 colon
HT29 colon = system: HT29 colon
SNB-75 CNS = system: SNB-75 CNS
SNB-19 CNS = system: SNB-19 CNS
U251 CNS = system: U251 CNS
PC-3 prostate = system: PC-3 prostate
SK-MEL-5 melanoma = system: SK-MEL-5 melanoma
UACC-62 melanoma = system: UACC-62 melanoma
LOX IMVI melanoma = system: LOX IMVI melanoma
SK-MEL-28 melanoma = system: SK-MEL-28 melanoma

Measured: growth

C/C(=N\Nc1ccccc1)c1ccc(NC2=CC(=O)c3ccccc3C2=O)cc1
active: SK-MEL-5 melanoma -10.5% | UACC-62 melanoma -7.92%
inactive: HCT-15 colon 31.9% | HT29 colon 75.3% | SNB-75 CNS 51.1% | SNB-19 CNS 85.7% | U251 CNS 45.8% | PC-3 prostate 40.1% | LOX IMVI melanoma 21.4% | SK-MEL-28 melanoma 65.9%

COc1ccc(C2C3=C(COC3=O)N(CCO)c3cc4c(cc32)OCO4)cc1OC (stereo not given)
inactive: HCT-15 colon 77% | HT29 colon 39.9% | SNB-75 CNS 71% | SNB-19 CNS 88.1% | U251 CNS 97.9% | PC-3 prostate 58.3% | SK-MEL-5 melanoma 67.9% | UACC-62 melanoma 71.8% | LOX IMVI melanoma 77.2% | SK-MEL-28 melanoma 89%

O=C1/C(=C/c2cccc(Br)c2)COc2ccc(O)cc21
active: LOX IMVI melanoma -37.1%
inactive: HCT-15 colon 21.4% | HT29 colon 15% | SNB-75 CNS 64.4% | SNB-19 CNS 45.1% | U251 CNS 18.3% | PC-3 prostate 51.2% | SK-MEL-5 melanoma 88.3% | UACC-62 melanoma 42.6% | SK-MEL-28 melanoma 98.8%

Cc1c2ccccc2nc2cc3c(cc12)[C@H]1CC[C@]2(C)C(=O)CC[C@H]2[C@@H]1CC3
inactive: HCT-15 colon 90.3% | HT29 colon 99.9% | SNB-75 CNS 66.4% | SNB-19 CNS 84.9% | U251 CNS 92% | PC-3 prostate 80.6% | SK-MEL-5 melanoma 88.8% | UACC-62 melanoma 88.1% | LOX IMVI melanoma 97.8% | SK-MEL-28 melanoma 111%

O=c1oc2c(cc1-c1ccccc1)c[n+]([O-])c1ccccc21
inactive: HCT-15 colon 103% | HT29 colon 103% | SNB-75 CNS 93% | SNB-19 CNS 97.9% | U251 CNS 97.9% | PC-3 prostate 97% | SK-MEL-5 melanoma 98.1% | UACC-62 melanoma 97.4% | LOX IMVI melanoma 101% | SK-MEL-28 melanoma 109%

Cc1ccc(-c2nc(SCC(=O)N3CCN(c4cc5c(cc4F)c(=O)c(C(=O)O)cn5C4CC4)CC3)nc(Cl)c2C#N)cc1
inactive: HCT-15 colon 99.8% | HT29 colon 103% | SNB-75 CNS 103% | SNB-19 CNS 94.7% | U251 CNS 106% | PC-3 prostate 99.5% | SK-MEL-5 melanoma 101% | UACC-62 melanoma 94.7% | LOX IMVI melanoma 97.2% | SK-MEL-28 melanoma 106%

O=C(Cc1ccc(/C=C/C(=O)c2ncc[nH]2)cc1)Nc1cc(F)c(F)c(F)c1
active: U251 CNS 8.91% | LOX IMVI melanoma -3.1%
inactive: HCT-15 colon 11.9% | HT29 colon 18.1% | SNB-75 CNS 44.8% | SNB-19 CNS 43.4% | PC-3 prostate 48.2% | SK-MEL-5 melanoma 97.7% | UACC-62 melanoma 74.5% | SK-MEL-28 melanoma 103%

Oc1c(CN2CCC(N3CCOCC3)CC2)cc(Cc2cc(CN3CCC(N4CCOCC4)CC3)c(O)c3ncccc23)c2cccnc12
inactive: HCT-15 colon 24% | HT29 colon 30.2% | SNB-75 CNS 56.9% | SNB-19 CNS 29.3% | U251 CNS 27.5% | PC-3 prostate 13.1% | SK-MEL-28 melanoma 45%
active: SK-MEL-5 melanoma 8.31% | UACC-62 melanoma -6.33% | LOX IMVI melanoma 1.05%

Cc1cn(C)cn1
inactive: HCT-15 colon 99% | HT29 colon 98.7% | SNB-75 CNS 98.7% | SNB-19 CNS 107% | U251 CNS 98% | PC-3 prostate 93.9% | SK-MEL-5 melanoma 112% | UACC-62 melanoma 105% | LOX IMVI melanoma 94.6% | SK-MEL-28 melanoma 109%

Clc1cccc(C2Cc3cnccc3-c3[nH]c4ccncc4c32)c1 (stereo not given)
active: SK-MEL-5 melanoma -60.2%
inactive: HCT-15 colon 25.2% | HT29 colon 40.9% | SNB-75 CNS 73.6% | SNB-19 CNS 53.9% | U251 CNS 36.9% | PC-3 prostate 21.1% | UACC-62 melanoma 36.5% | LOX IMVI melanoma 39.7% | SK-MEL-28 melanoma 62.7%

COc1ccc(-c2cc(C(=O)N3N=C(c4ccc(N)cc4)CC3c3ccc(Cl)cc3)c3cc(OC)ccc3n2)cc1 (stereo not given)
inactive: HCT-15 colon 22.4% | HT29 colon 45.1% | SNB-75 CNS 87.3% | SNB-19 CNS 92.6% | U251 CNS 74.9% | PC-3 prostate 22.9% | SK-MEL-5 melanoma 88% | UACC-62 melanoma 49% | LOX IMVI melanoma 39% | SK-MEL-28 melanoma 48%

O=C(CCCCCCCC(=O)N1CCCCC1)N1CCCCC1
inactive: HCT-15 colon 96.8% | HT29 colon 106% | SNB-75 CNS 78.8% | SNB-19 CNS 105% | U251 CNS 102% | PC-3 prostate 95.3% | SK-MEL-5 melanoma 97.1% | UACC-62 melanoma 91% | LOX IMVI melanoma 88.1% | SK-MEL-28 melanoma 102%

c1ccc2cc(Cn3cc(CSc4nc5ccccc5s4)nn3)ccc2c1
inactive: HCT-15 colon 107% | HT29 colon 95.7% | SNB-75 CNS 101% | SNB-19 CNS 93.3% | U251 CNS 95.6% | PC-3 prostate 93.1% | SK-MEL-5 melanoma 107% | UACC-62 melanoma 84.8% | LOX IMVI melanoma 98.8% | SK-MEL-28 melanoma 102%

CSc1nc(-c2ccco2)c(C#N)c(=O)n1C
inactive: HCT-15 colon 98.1% | HT29 colon 113% | SNB-75 CNS 89.3% | SNB-19 CNS 93.7% | U251 CNS 103% | PC-3 prostate 94.4% | SK-MEL-5 melanoma 101% | UACC-62 melanoma 99.5% | LOX IMVI melanoma 97.2% | SK-MEL-28 melanoma 109%

CCCOC(=O)Nc1nc2ccc(SCC)cc2s1
inactive: HCT-15 colon 54.3% | HT29 colon 31.3% | SNB-75 CNS 90.5% | SNB-19 CNS 84.5% | U251 CNS 85% | PC-3 prostate 80.8% | SK-MEL-5 melanoma 83.6% | UACC-62 melanoma 61.2% | LOX IMVI melanoma 71.1% | SK-MEL-28 melanoma 85.9%

CSc1ccc(N2C(=N)C(=S)N(c3ccc(C)cc3)C2=O)cc1
inactive: HCT-15 colon 85.9% | HT29 colon 107% | SNB-75 CNS 89.9% | SNB-19 CNS 101% | U251 CNS 91% | PC-3 prostate 74% | SK-MEL-5 melanoma 101% | UACC-62 melanoma 92.8% | LOX IMVI melanoma 87.4% | SK-MEL-28 melanoma 106%

Nc1nc(N(Cc2ccccc2)c2ccccc2)c2cn[nH]c2n1
inactive: HCT-15 colon 49.8% | HT29 colon 32.3% | SNB-75 CNS 56.8% | SNB-19 CNS 68.1% | U251 CNS 42.6% | PC-3 prostate 74.8% | SK-MEL-5 melanoma 44.6% | UACC-62 melanoma 45.7% | LOX IMVI melanoma 53% | SK-MEL-28 melanoma 63.4%

O=C(NNc1nc2cc(F)ccc2n2c(CN3CCOCC3)ccc12)c1ccccc1
inactive: HCT-15 colon 16.9% | SNB-75 CNS 46.1% | SNB-19 CNS 18.8% | PC-3 prostate 22.9% | SK-MEL-28 melanoma 15.7%
active: HT29 colon 1.95% | U251 CNS -34.5% | SK-MEL-5 melanoma -9.55% | UACC-62 melanoma -4.27% | LOX IMVI melanoma -39.6%

CNC(=O)c1cc(Oc2ccc3c(c2)sc2nc(-c4ccc(Cl)c(C(F)(F)F)c4)cn23)ccn1
inactive: HCT-15 colon 65% | HT29 colon 56% | SNB-75 CNS 81.4% | SNB-19 CNS 77.2% | U251 CNS 71.9% | PC-3 prostate 45.3% | SK-MEL-5 melanoma 18.8% | UACC-62 melanoma 60.6% | LOX IMVI melanoma 50% | SK-MEL-28 melanoma 80.1%

C=C(C)[C@@H]1CC[C@]2(C(=O)Nc3ccccn3)CC[C@]3(C)[C@H](CC[C@@H]4[C@@]5(C)CCCNC(C)(C)[C@@H]5CC[C@]43C)[C@@H]12
inactive: HCT-15 colon 13.1% | SNB-75 CNS 33.4% | SNB-19 CNS 25% | U251 CNS 10.4% | PC-3 prostate 17.3% | UACC-62 melanoma 36.1% | LOX IMVI melanoma 10.9% | SK-MEL-28 melanoma 31.9%
active: HT29 colon 4.13% | SK-MEL-5 melanoma -96.5%

CC1SC(c2ccccc2O)N(NC(=O)CCC(=O)c2nc3ncccc3[nH]2)C1=O (stereo not given)
inactive: HCT-15 colon 103% | HT29 colon 105% | SNB-75 CNS 83.8% | SNB-19 CNS 101% | U251 CNS 97.3% | PC-3 prostate 92.3% | SK-MEL-5 melanoma 95.1% | UACC-62 melanoma 99.4% | LOX IMVI melanoma 84.8% | SK-MEL-28 melanoma 113%

CN(C)CCCC1(c2ccc(F)cc2)OCc2cc(-c3csc4ccccc34)ccc21 (stereo not given)
active: HCT-15 colon -59.7% | HT29 colon -29.2% | SNB-19 CNS -35.6% | U251 CNS -57.1% | SK-MEL-5 melanoma -45.7% | UACC-62 melanoma -86.3% | LOX IMVI melanoma -97.9% | SK-MEL-28 melanoma -84%
inactive: SNB-75 CNS 29.7% | PC-3 prostate 30%

O=C(/C=C/c1ccco1)Nc1ncc(Cc2cc(Cl)ccc2Cl)s1
active: HT29 colon 9.68%
inactive: HCT-15 colon 13.5% | SNB-75 CNS 16.6% | SNB-19 CNS 44.8% | U251 CNS 18.9% | PC-3 prostate 25.3% | SK-MEL-5 melanoma 15.2% | UACC-62 melanoma 26.9% | LOX IMVI melanoma 25.9% | SK-MEL-28 melanoma 57%

COc1cc(-c2cc(-c3ccc(Nc4nc(Nc5ccc(Cl)cc5)nc(Nc5ccc(Cl)cc5)n4)cc3)no2)cc(OC)c1OC
inactive: HCT-15 colon 81.2% | HT29 colon 78.8% | SNB-75 CNS 74.6% | SNB-19 CNS 81.6% | U251 CNS 73.4% | PC-3 prostate 60.1% | SK-MEL-5 melanoma 61.2% | UACC-62 melanoma 82.1% | LOX IMVI melanoma 73.3% | SK-MEL-28 melanoma 88%

CN1CCN(c2ccc(NC3=CC(=O)c4ncncc4C3=O)cc2)CC1
active: HCT-15 colon -71.7% | HT29 colon -29% | SNB-75 CNS -94.7% | SNB-19 CNS -91.9% | U251 CNS -82.3% | PC-3 prostate -8.86% | SK-MEL-5 melanoma -94% | UACC-62 melanoma -89.8% | LOX IMVI melanoma -63.8% | SK-MEL-28 melanoma -75.3%

Oc1ccc(-c2nc3ccc4[nH]ncc4c3c3c2CCCC3)c(F)c1
inactive: HCT-15 colon 15.8% | HT29 colon 42.5% | SNB-75 CNS 17% | SNB-19 CNS 60.5% | U251 CNS 38.3% | PC-3 prostate 33.8% | UACC-62 melanoma 11.7% | LOX IMVI melanoma 27.8% | SK-MEL-28 melanoma 17.5%
active: SK-MEL-5 melanoma 3.31%
